Assay [1] is described as follows: qHTS Assay for Identification of Small Molecule Antagonists for NFkB Signaling Pathway (AID 895; active = well fitted inhibition curve with a large enough effect in the signal ratio, with a control signal flat, not every such curve was filed as active; the % refers to the signal ratio; note: % is set by controls: 0 for no effect and ±100 for the full control effect). Summed up: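 Beta-lactamase reporter read-out (460 and 530 nm emission ratio, 405 nm excitation, 2 hrs substrate loading RT) after 5 hr stimulation with 10 pM TNF alpha in compound-treated NFkB-bla ME-180 cells in low-serum medium.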
In general terms: In qHTS, concentration-response curves come from the screen itself.

In assay [2] the target is Muscarinic acetylcholine receptor M1 (Rattus norvegicus) (UniProt P08482). Briefly: qHTS Assay for Antagonists of Acetylcholine Muscarinic M1 Receptor: Measurement of IP-One Response (AID 944). Note: nearly all actives have a fitted effect of over 75% in size. Note: potency is the fitted concentration of half-maximal effect. Summed up:
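Read-out: HTRF competition between d2-IP1 and Eu-cryptate anti-IP1 antibody, emission 620 and 665 nm. Stimulus was carbachol, EC80 (200 nM), for 30 min in M1-CHO cells (rat receptor), after 10 min compound pre-treatment.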

For assay [3], the target named is Pyruvate kinase (Leishmania mexicana) (UniProt Q27686). Briefly: qHTS Validation Assay for Inhibitors of Leishmania Mexicana Pyruvate Kinase (AID 945).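 Note: 0% = DMSO only neutral control wells.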 Summed up:
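Purified LmPYK (E451W mutant, 0.2 nM) was incubated 1 h at room temperature with 0.5 mM PEP and 0.1 mM ADP in 50 mM imidazole pH 7.2, 50 mM KCl, 7 mM MgCl2; ATP formed was read by PKLight luminescence, normalized to DMSO wells.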

In assay [4] the target is Pyruvate kinase PKM (Homo sapiens) (UniProt P14618). Briefly: qHTS Assay for Activators of Human Muscle Pyruvate Kinase (AID 954; active = well fitted curve in the direction sought with a large enough effect, not every such curve was filed as active;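 note: 0% = uninhibited enzyme and -100% = no enzyme or full thiadiazolimine inhibition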). The method in brief:
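ATP production by PKM2 detected via luciferase luminescence after 1 h room-temperature reaction (0.1 nM enzyme, PEP at Km 0.5 mM, ADP 0.1 mM, pH 7.2 imidazole buffer). Inhibition scaled to no-enzyme control; activation referenced to 0.3 nM enzyme wells.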

Assay [5] concerns the target Alpha-galactosidase A (Homo sapiens) (UniProt P06280). Briefly: Counterscreen for Glucocerebrosidase Inhibitors: qHTS Assay for Human alpha-Galactosidase at pH 4.5 (AID 992). Note: 0% is about no effect. The method in brief:
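Fluorogenic 1536-well qHTS at pH 4.5 (citrate, Tween-20): 2 nM enzyme, 80 uM 4-MU-alpha-galactoside, 20 min room temperature, NaOH/glycine stop. Titration 0.7 nM to 77 uM, data normalized to no-enzyme and full-activity controls, Hill-fitted AC50.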
Background: The purpose of a counterscreen is to sort out artefacts and off-target activity.

Assay [6] concerns the target alpha-glucosidase (Oryza sativa, rice) (UniProt Q653V4). Briefly: Counterscreen for Glucocerebrosidase Inhibitors: qHTS Assay for Rice alpha-Glucosidase at pH 5.0 (AID 997).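 Note: 0% = full activity with enzyme and -100% = basal without enzyme.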 Summed up:
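Endpoint fluorogenic assay at pH 5.0: compounds (0.7 nM to 77 uM) titrated against 4 nM rice enzyme and 400 uM 4-MU-alpha-glucoside for 20 min at room temperature; NaOH/glycine stop, read ex 365/em 440 nm, Hill-fitted AC50.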

The target of assay [7] is Cytochrome P450 3A4 (Homo sapiens) (UniProt P08684). Briefly: qHTS Assay for Activators of Cytochrome P450 3A4 (AID 885). Note: nearly all actives have a fitted effect of over 65% in size. The method in brief:
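Luminescent readout of luciferin formed from 25 uM Luciferin-PPXE (KM level) by 20 nM CYP3A4 in 200 mM KPO4, with 60 min NADPH-driven reaction at room temperature after 10 min compound exposure. Ketoconazole (57 uM) defined 100% inhibition.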

The target of assay [8] is Cytochrome P450 2C19 (Homo sapiens) (UniProt P33261). Briefly: qHTS Assay for Inhibitors and Substrates of Cytochrome P450 2C19 (AID 899). Note: nearly all actives have a fitted effect of over 60% in size. Note: potency is the fitted concentration of half-maximal effect. The method in brief:
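5nM enzyme + 10uM Luciferin-H EGE (=KM), 50mM KPO4; cpd pin-transferred, 10 min 37C; NADPH regen, 60 min 37C; stopped w/ luciferin detection reagent, 20 min; luminescence. Normalized to 57uM ketoconazole (AC100).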

A short description of assay [9]: qHTS Assay for Identification of Small Molecule Agonists for Thrombopoietin (TPO) Signaling Pathway (AID 917). Note: % is set by controls: 0 for no effect and ±100 for the full control effect. The method in brief: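 Stimulation at the TPO EC50 (26 pM final) was used to detect activators. Ba/F3 mouse cells bearing human TPO receptor and a luciferase reporter under the Glycoprotein IIb promoter were exposed to compounds for 24 hrs at 37 C.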
Assay [10] deals with Cytochrome P450 2C9 (Homo sapiens) (UniProt P11712). Briefly: qHTS Assay for Inhibitors and Substrates of Cytochrome P450 2C9 (AID 883). Note: nearly all actives have a fitted effect of over 60% in size. Note: potency is the fitted concentration of half-maximal effect. The method in brief:
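Inhibition of CYP2C9 is scored as loss of luminescence, with 57uM sulphaphenazole defining 100% inhibition. Substrate Luciferin-H is used at 100uM, equal to its KM; enzyme at 10nM in 25mM KPO4, 60 min at 37C with NADPH regeneration.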

In assay [11] the target is Muscarinic acetylcholine receptor M1 (Rattus norvegicus) (UniProt P08482). Briefly: qHTS Assay for Antagonists of Acetylcholine Muscarinic M1 Receptor: Kinetic Measurement of Intracellular Calcium Response (AID 943). Note: nearly all actives have a fitted effect of over 75% in size. Note: potency is the fitted concentration of half-maximal effect. Summed up:
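Read-out: peak over basal Fluo-4 fluorescence, kinetic at 1 Hz for 4 min after EC80 carbachol (100 nM final). Rat M1-CHO cells, dye loaded 1 h at 37C, compound added 10 min before agonist.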

Each structure is given as a SMILES string. Unmarked numbers belong to inactive results. Results filed as inconclusive are left out. Activity calls are given as the source filed them. Unless noted, calls come from the whole dose curve; as a rule, active = well fitted curve in the direction sought with a large enough effect; inconclusive = small, poorly fitted or top-dose-only effect, or another doubt; inactive = no such curve, though single readings can be large; an effect the other way counts as inactive or inconclusive.

Pyruvate kinase (Leishmania mexicana), sequence (Q27686 2-499 E452W): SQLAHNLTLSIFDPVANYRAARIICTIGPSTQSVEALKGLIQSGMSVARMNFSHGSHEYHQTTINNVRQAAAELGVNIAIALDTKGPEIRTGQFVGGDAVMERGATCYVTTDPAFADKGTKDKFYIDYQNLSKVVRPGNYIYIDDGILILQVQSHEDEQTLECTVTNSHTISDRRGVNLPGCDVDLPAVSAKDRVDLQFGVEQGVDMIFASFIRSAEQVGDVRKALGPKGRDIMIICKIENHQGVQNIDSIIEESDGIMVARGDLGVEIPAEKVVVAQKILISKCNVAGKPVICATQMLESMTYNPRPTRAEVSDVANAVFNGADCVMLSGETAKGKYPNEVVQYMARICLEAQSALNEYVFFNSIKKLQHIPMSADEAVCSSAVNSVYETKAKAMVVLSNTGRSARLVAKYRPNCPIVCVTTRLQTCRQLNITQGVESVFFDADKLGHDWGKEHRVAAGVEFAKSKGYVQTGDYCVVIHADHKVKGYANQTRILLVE
Cytochrome P450 2C19 (Homo sapiens), sequence (P33261 whole entry, looked up): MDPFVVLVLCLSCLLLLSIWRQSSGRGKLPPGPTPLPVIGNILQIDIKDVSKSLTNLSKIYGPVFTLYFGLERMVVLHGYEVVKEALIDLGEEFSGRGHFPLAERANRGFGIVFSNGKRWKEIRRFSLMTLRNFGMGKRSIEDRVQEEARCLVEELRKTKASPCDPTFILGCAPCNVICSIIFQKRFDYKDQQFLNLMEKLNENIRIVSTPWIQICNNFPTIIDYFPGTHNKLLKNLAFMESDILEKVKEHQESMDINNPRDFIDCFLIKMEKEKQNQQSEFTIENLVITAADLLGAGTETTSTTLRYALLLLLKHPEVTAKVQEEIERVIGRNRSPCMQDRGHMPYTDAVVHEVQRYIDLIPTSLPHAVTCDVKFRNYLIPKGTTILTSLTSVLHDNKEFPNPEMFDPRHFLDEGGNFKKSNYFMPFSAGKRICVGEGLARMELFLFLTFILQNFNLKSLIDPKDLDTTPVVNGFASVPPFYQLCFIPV
Alpha-galactosidase A (Homo sapiens), sequence (P06280 whole entry, looked up): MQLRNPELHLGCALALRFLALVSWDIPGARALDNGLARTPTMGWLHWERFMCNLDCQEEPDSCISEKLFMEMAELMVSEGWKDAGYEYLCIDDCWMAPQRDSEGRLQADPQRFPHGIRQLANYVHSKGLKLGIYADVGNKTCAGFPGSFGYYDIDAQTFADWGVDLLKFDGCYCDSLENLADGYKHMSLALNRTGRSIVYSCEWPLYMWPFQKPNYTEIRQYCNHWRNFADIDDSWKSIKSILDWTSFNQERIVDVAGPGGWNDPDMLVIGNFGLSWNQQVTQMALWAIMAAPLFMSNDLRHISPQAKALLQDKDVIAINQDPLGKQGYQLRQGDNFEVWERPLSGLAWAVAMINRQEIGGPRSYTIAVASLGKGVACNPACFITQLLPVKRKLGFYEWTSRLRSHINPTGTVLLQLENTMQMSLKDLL
Pyruvate kinase PKM (Homo sapiens), sequence (P14618 whole entry, looked up): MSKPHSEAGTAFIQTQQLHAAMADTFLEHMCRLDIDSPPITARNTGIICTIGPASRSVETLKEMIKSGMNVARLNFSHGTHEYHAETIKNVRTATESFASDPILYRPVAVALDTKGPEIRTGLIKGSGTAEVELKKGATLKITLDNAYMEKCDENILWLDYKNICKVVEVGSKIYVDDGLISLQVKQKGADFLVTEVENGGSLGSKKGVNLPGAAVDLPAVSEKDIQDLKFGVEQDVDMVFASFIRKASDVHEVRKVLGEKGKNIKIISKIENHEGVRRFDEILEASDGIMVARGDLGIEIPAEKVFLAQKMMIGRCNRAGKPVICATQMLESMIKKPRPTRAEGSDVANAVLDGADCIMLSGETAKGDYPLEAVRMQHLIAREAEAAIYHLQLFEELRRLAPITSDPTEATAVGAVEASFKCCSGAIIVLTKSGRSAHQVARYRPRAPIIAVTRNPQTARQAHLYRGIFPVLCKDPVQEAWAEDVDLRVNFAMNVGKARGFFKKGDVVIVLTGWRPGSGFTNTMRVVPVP
Muscarinic acetylcholine receptor M1 (Rattus norvegicus), sequence (P08482 whole entry, looked up): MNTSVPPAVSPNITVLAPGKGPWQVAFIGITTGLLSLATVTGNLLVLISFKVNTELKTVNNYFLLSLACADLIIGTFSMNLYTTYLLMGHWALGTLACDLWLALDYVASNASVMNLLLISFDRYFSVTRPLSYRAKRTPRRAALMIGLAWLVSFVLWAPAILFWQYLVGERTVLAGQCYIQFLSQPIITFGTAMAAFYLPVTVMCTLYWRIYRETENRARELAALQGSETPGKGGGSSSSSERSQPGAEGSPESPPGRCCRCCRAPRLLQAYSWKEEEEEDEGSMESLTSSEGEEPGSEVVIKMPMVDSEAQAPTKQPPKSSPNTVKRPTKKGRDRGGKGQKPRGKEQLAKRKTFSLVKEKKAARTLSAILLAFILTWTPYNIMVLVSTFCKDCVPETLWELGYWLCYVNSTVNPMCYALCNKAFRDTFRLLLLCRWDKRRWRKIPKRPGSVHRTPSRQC
Cytochrome P450 3A4 (Homo sapiens), sequence (P08684 whole entry, looked up): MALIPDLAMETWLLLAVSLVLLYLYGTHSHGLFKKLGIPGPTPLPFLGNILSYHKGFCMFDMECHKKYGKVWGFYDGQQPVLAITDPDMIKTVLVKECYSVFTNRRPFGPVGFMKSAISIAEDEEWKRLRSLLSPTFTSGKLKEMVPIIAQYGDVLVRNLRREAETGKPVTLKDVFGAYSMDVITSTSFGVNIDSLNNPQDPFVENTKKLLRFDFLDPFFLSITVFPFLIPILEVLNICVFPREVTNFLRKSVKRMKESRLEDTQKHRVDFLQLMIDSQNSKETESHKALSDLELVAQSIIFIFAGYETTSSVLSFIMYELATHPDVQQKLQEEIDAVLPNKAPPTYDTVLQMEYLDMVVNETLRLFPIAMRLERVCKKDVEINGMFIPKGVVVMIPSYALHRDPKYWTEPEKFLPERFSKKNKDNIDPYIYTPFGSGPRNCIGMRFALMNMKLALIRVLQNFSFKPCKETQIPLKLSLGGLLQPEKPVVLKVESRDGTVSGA
Cytochrome P450 2C9 (Homo sapiens), sequence (P11712 whole entry, looked up): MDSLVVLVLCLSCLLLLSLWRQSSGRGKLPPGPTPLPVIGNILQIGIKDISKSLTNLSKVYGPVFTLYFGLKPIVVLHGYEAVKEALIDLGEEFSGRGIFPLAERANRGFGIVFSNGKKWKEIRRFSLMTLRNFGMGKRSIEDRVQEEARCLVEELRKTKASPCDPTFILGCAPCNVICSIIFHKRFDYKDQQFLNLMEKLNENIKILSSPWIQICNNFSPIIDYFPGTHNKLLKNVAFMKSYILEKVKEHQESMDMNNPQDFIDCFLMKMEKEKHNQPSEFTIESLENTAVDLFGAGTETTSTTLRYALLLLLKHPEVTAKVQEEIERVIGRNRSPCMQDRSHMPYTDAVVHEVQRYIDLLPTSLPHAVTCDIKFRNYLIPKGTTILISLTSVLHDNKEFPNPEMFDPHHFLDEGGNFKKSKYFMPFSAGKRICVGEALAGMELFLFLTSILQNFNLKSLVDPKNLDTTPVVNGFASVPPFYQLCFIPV

For the compound `C[C@@]12CC[C@H]3[C@@H](CCC4=C(O)C(=O)CC[C@]43C)[C@H]1CCC2=O`, the Potency result in [1] and in [2] was “inactive” throughout. The compound was classed as inactive in assay [3], in assay [4], in [5] and in [6].

`C[C@@H]1Cc2cc3c(cc2C(c2ccc(N)cc2)=NN1)OCO3`: the Potency result in [7] and in assay [2] was “inactive” in each case. Moreover, the Potency in assay [8] is 2000 nM (active). Also, the call in assay [9], in [3], in assay [4], in assay [5] and in assay [6] was inactive.

Take `CCn1cnc2c(Nc3cccc(Cl)c3)nc(N[C@@H]3CCCC[C@H]3N)nc21`: the Potency entry in assay [7] and in assay [8] was “inactive” in each case. In addition, the outcome in [3], in [4], in assay [5] and in assay [6] was inactive.

`C[C@@H](O)CN(CCN(C[C@@H](C)O)C[C@@H](C)O)C[C@@H](C)O.O=[N+]([O-])O.[Cu]`: the Potency in assay [10] is 794 nM (active); in assay [8], 398 nM (active). Further, the activity change, positive = activation in assay [7] was -36.8% [at 11.4 µM].

With `CCCN1CC[C@@H]2c3cc(O)ccc3CC[C@H]21`, in assay [1], the Potency entry is “inactive”. For the same compound, the call in [9], in assay [3], in assay [4], in assay [5] and in assay [6] was inactive. The Potency in assay [11] and in assay [2] was 14100 nM (active) each time.

Turning to `C[C@@H]1O[C@H]1P(=O)(O)O`, the Potency entry in [10], in [11] and in assay [2] was “inactive” each time. Further, the outcome in assay [9], in [3], in assay [4], in assay [5] and in assay [6] was inactive.

Turning to `CC(=O)OCC1=C(C(=O)[O-])N2C(=O)[C@@H](NC(=O)CCC[C@@H](N)C(=O)[O-])[C@@H]2SC1.[Zn+2]`, the Potency entry in assay [1], in assay [11] and in assay [2] was “inactive” in each case. For the same compound, the call in [9], in assay [3], in assay [4], in assay [5] and in assay [6] was inactive.

`Oc1ccc2c3c1O[C@@H]1c4[nH]c5c(c4C[C@@]4(O)[C@@H](C2)N(CC2CC2)CC[C@]314)C[C@]1(O)[C@@H]2Cc3ccc(O)c4c3[C@@]1(CCN2CC1CC1)[C@H]5O4`: the Potency entry in assay [7], in assay [1] and in assay [11] was “inactive” each time. The compound was called inactive in assay [9], in [3], in assay [4], in assay [5] and in [6].

In the case of `N[C@H](Cn1ccc(=O)[nH]c1=O)C(=O)O`, the Potency result in [1] and in [11] was “inactive” in each case. The call in [9], in assay [3], in assay [4], in assay [5] and in [6] was inactive.

In the case of `CN1C[C@@H](CS(=O)(=O)N(C)C)C[C@H]2c3cccc4c3c(cn4C)C[C@@H]21`, the Potency entry in assay [1] and in [2] was “inactive” in each case. Further, the compound was called inactive in [9], in assay [3], in assay [4], in assay [5] and in assay [6].

As to `C#CCN[C@@H](C)Cc1ccccc1`, the call in assay [9], in assay [3], in [4], in [5] and in assay [6] was inactive. Further, the Potency result in assay [11] and in assay [2] was “inactive” throughout.

In the case of `C=CCN1CC[C@]23c4c5ccc(O)c4O[C@@H]2/C(=N/NC(=O)c2ccccc2)CC[C@@]3(O)[C@H]1C5`, the Potency entry in [7], in assay [11] and in [2] was “inactive” in each case. Moreover, the result in assay [9], in assay [3], in [4], in [5] and in assay [6] was inactive.

(Values after PubChem BioAssay (NCATS).)
